Source: PubChem BioAssay
This is a sample that favours compounds with a hit; in the whole collection about 10% have one here.
Insulin prom inh – inhibitors of insulin promoter-driven GFP, primary screen, imaging, TRM-6 cells (human fetal islet line), eGFP reporter, cell count | 130,000 tested, 0.9% active | AID 1273, 2008 | inhibition, % at 2 µM | reporter expression induced with tamoxifen;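 active = inhibition above the mean plus 3 SD, with well images judged a real hit on visual review, cut at about 60% in these data, passing the limit was not always enough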
Lmaj promast – Leishmania major promastigote growth inhibition, primary screen. 200,000 tested, 9% active. inhibition, % at 10 µM. AID 1063, 2008. Leishmania major promastigotes, resazurin fluorescence viability; in the data active = inhibition above about 50%;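 note: promastigotes grown with compound for 44 hours at 28 °C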
PTEN del growth – growth suppression of PTEN-null HCT116, primary screen, cell-based, CellTiter-Glo. HCT116 PTEN-null viability, 60 h; active compounds read low. 140,000 tested, 1.2% active. viability, % at 10 µM;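 active = viability at or below a set limit, 4 SD under the median of all tested compounds, cut at about 3.7% in these data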;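 note: PTEN knockout HCT116 line with beta catenin targeted HCT116 as companion control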
p97 ATPase inh – inhibitors of human p97 ATPase, primary screen, biochemical; recombinant p97 ATPase, Kinase-Glo ATP luminescence, 3 h; 220,000 tested, 0.42% active; Transitional endoplasmic reticulum ATPase (Homo sapiens), P55072; AID 1481, 2009; inhibition, % at 8 µM; in the data active = inhibition above about 15%;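 note: 0% = DMSO vehicle and 100% = wells lacking enzyme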
Target sequence (P55072 whole entry, looked up): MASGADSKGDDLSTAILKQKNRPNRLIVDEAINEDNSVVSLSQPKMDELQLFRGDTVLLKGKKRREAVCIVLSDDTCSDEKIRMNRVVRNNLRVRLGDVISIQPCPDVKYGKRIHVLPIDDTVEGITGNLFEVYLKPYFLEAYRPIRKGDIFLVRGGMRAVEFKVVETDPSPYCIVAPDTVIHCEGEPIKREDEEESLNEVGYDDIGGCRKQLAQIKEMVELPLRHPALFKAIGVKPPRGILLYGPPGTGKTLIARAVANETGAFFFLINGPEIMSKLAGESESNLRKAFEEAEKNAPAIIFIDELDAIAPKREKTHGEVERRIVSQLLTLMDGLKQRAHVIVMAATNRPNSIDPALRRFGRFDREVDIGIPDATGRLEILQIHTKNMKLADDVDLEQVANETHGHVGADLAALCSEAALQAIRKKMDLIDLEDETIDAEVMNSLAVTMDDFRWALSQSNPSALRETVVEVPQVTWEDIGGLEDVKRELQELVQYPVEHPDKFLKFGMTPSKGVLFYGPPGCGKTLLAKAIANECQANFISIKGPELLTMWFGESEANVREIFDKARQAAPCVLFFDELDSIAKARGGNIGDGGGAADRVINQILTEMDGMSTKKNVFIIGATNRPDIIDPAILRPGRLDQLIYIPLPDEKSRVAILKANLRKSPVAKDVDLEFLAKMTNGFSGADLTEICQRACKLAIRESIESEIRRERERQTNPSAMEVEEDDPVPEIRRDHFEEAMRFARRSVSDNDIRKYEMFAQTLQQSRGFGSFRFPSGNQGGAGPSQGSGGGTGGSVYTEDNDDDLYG
HCT116 bCat-KO – primary screen for growth suppressors in beta-catenin knockout HCT116 cells (colon tumor, human) | 140,000 tested, 1.5% active | HCT116 beta-catenin knockout viability, CellTiter-Glo, 60 h; active compounds read low | viability, % at 10 µM;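 active = viability at or under a set limit, the compound median less 4 SD, cut at about 6% in these data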;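 note: 0% = Hyamine 1622 control at 20 µM and 100% = untreated cell control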
ROMK primary – ROMK potassium channel modulators, primary screen, cell-based, thallium flux, MLSMR library | Tet-inducible ROMK, thallium flux fluorescence; actives lie on both sides | B-score at 10 µM | 130,000 tested, 2% active;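 active = signal ratio slope over the read window, or its plate-corrected B-score, at least 3 SD from the plate mean, either direction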;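 note: B-score of the F/F0 ratio slope over 7 to 12 s after thallium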
* marks the source's active call; other numbers are inactive results.

Screening O=S(=O)(c1cccs1)N1CCN(CC(O)COc2cccc(Br)c2)CC1 (centres undefined) returned Insulin prom inh -59.3, Lmaj promast 98.1*, PTEN del growth 71.6, p97 ATPase inh -0.5, HCT116 bCat-KO 66.4 and ROMK primary 0.092.
C=CCn1c(SCc2ccc(C#N)cc2)nnc1-c1ccc(C)cc1 was read as Insulin prom inh -58.8, Lmaj promast 78.1*, PTEN del growth 81.8, p97 ATPase inh -5.0 and HCT116 bCat-KO 71.2.
Screening COc1ccc(CCN2C(=O)CC(N3CCN(S(=O)(=O)c4ccccc4)CC3)C2=O)cc1OC (centres undefined) returned Lmaj promast -3.6 and p97 ATPase inh 3.3.
CCOC(=O)N1CCN(C(=O)c2ccc(C)c(S(=O)(=O)Nc3ccccc3)c2)CC1 was read as Insulin prom inh 23.1, Lmaj promast -0.1, PTEN del growth 72.0, p97 ATPase inh 2.5 and HCT116 bCat-KO 82.1.
`Cc1ccc2nc(Cl)c(/C=N/Nc3nc(C)cc(C)n3)c(=O)n2c1` gave Insulin prom inh -25.0, Lmaj promast 57.1*, PTEN del growth 21.2, p97 ATPase inh -1.3 and HCT116 bCat-KO 8.9.
Screening CCCOc1ccc(S(=O)(=O)NCCN2CCOCC2)c2ccccc12 returned Insulin prom inh 6.1, Lmaj promast 65.8*, PTEN del growth 91.8, p97 ATPase inh -5.6 and HCT116 bCat-KO 83.8.
Screening O=C(N/N=C/c1ccc(N2CCOCC2)s1)c1ccccc1Cl returned Insulin prom inh 23.8, Lmaj promast -6.7, p97 ATPase inh 10.3 and ROMK primary -0.0107.
`CCN(CC)C(=S)NC(=O)c1ccc(OC)c(Br)c1` gave Insulin prom inh 6.7, Lmaj promast -2.5, PTEN del growth 59.9, p97 ATPase inh -4.5, HCT116 bCat-KO 63.5 and ROMK primary 4.59*.
`CCN(CC)CCCOC(=O)c1ccc(OC)cc1O` gave Lmaj promast 74.3*, p97 ATPase inh 5.3 and ROMK primary -1.
`CCN(CC)CCNC(=O)c1ccc2c(=O)n(C3CCCC3)c(=S)[nH]c2c1` gave Insulin prom inh -13.2, Lmaj promast 85.2*, PTEN del growth 8.2, p97 ATPase inh 1.1 and HCT116 bCat-KO 18.9.
CCNc1nc(NCC)nc(SCCOC(=O)Nc2ccc(Cl)cc2Cl)n1 was read as Insulin prom inh -28.6, Lmaj promast 3.4, PTEN del growth 85.9, p97 ATPase inh -2.1, HCT116 bCat-KO 87.0 and ROMK primary -0.288.
COc1ccc(C(=O)/C=C2\Sc3ccccc3N2C)cc1 was read as Lmaj promast -3.3, p97 ATPase inh -5.7 and ROMK primary 0.334.
Screening O=C(Nc1ccc(S(=O)(=O)N2CCCCC2)cc1)c1ccccc1Cl returned Insulin prom inh -4.1, Lmaj promast 18.0, PTEN del growth 83.5, p97 ATPase inh 1.7, HCT116 bCat-KO 93.7 and ROMK primary -0.954.
Screening C=CCN(CC=C)C(=O)C(=O)c1ccn(-c2c(C)csc2C(=O)OC)c1 returned Lmaj promast 1.4, p97 ATPase inh -0.3 and ROMK primary 0.77.
`O=[N+]([O-])c1ccc(C[n+]2cccc3ccccc32)cc1` gave Lmaj promast -1.9, p97 ATPase inh 1.8 and ROMK primary 0.788.
O=C(C[n+]1ccccc1)Nc1ccccc1C(=O)O was read as Insulin prom inh 0.0, Lmaj promast -1.8 and p97 ATPase inh 4.8.
COc1ccc(Nc2c3c(nc4c(-c5ccccc5)c(C)nn24)CCC3)cc1 was read as Insulin prom inh 90.8*, Lmaj promast 29.1, PTEN del growth 74.1, p97 ATPase inh -3.8 and HCT116 bCat-KO 78.1.
Cc1ccc(-n2c(=O)[nH]c3c(C(N)=O)nc(CC(C)C)nc32)cc1 was read as Insulin prom inh 92.9*, Lmaj promast 70.1*, PTEN del growth 93.3, p97 ATPase inh -3.2 and HCT116 bCat-KO 81.3.
For COc1ccc(/C=N/NC(=S)Nc2ccccc2)cc1COc1ccc(F)cc1F the results were Insulin prom inh -22.2, Lmaj promast 54.5*, PTEN del growth 80.5, p97 ATPase inh 1.8, HCT116 bCat-KO 81.3 and ROMK primary 0.0792.
`CCOC(=O)C1CCN(Cc2ccc(F)c(F)c2)CC1` gave Insulin prom inh 35.5, Lmaj promast 80.4*, PTEN del growth 93.2, p97 ATPase inh -1.1, HCT116 bCat-KO 90.5 and ROMK primary 1.05.
`CCc1cc(=O)oc2cc(OC(C)=O)cc(OC(C)=O)c12` gave Insulin prom inh 12.5, Lmaj promast 55.8*, PTEN del growth 105.8, p97 ATPase inh 2.2 and HCT116 bCat-KO 109.8.
CCC(=O)Nc1ccc(C(=O)NNC(=O)COc2cc(C)ccc2C)cc1 was read as Lmaj promast 2.4, PTEN del growth 113.4, p97 ATPase inh 4.8 and HCT116 bCat-KO 97.2.
Screening CC1(C(=O)O)CCC(C(N)=O)C1(C)C (centres undefined) returned p97 ATPase inh 8.0.
For CCOC(=O)N1CCC(N2CCN(S(=O)(=O)c3ccc(Cl)cc3)CC2)CC1 the results were Insulin prom inh -37.5, Lmaj promast 95.4*, PTEN del growth 87.3, p97 ATPase inh -3.2, HCT116 bCat-KO 83.6 and ROMK primary 0.0383.
Screening O=C(O)c1nn(CC(=O)N2CCN(S(=O)(=O)c3ccc(Cl)cc3)CC2)c(=O)c2ccccc12 returned p97 ATPase inh 5.9 and ROMK primary 0.133.
`c1ccc(C2=Nn3c(nnc3-c3ccncc3)SC2)cc1` gave Lmaj promast 8.6, PTEN del growth 71.5, p97 ATPase inh -4.5 and HCT116 bCat-KO 72.1.
O=C1CCC(=O)N1c1nc2n(n1)C(c1ccccc1)C=C(c1ccc(Br)cc1)N2 (centres undefined) was read as Insulin prom inh 7.1, Lmaj promast -9.3, PTEN del growth 81.0, p97 ATPase inh 5.1, HCT116 bCat-KO 87.8 and ROMK primary -3.96*.
OCCN1CCN(c2nc(-c3ccccc3)nc3c2oc2ccccc23)CC1 was read as Insulin prom inh -69.2, Lmaj promast 33.5, PTEN del growth 16.1, p97 ATPase inh -11.8, HCT116 bCat-KO 11.1 and ROMK primary 0.505.
Screening COCCNC(=O)c1c(C)cc(C)cc1C returned Lmaj promast -6.9, p97 ATPase inh 4.1 and ROMK primary 0.327.
`Cc1ccc(C(=O)CC(=O)COc2ccc(Cl)cc2C)cc1` gave Insulin prom inh 20.0, Lmaj promast 91.0*, PTEN del growth 24.6, p97 ATPase inh 3.4 and HCT116 bCat-KO 25.9.
`CCOC(=O)c1cc(-c2ccccc2)n(CC(=O)Nc2ccc(OCC)cc2)c1C` gave Insulin prom inh -60.0, Lmaj promast -8.2, PTEN del growth 98.4, p97 ATPase inh 4.5, HCT116 bCat-KO 98.4 and ROMK primary 0.801.
Screening Cc1ccc(C2=NN(S(C)(=O)=O)C(c3cccs3)C2)cc1 (centres undefined) returned Insulin prom inh -13.9, Lmaj promast 4.4, PTEN del growth 89.9, p97 ATPase inh -4.5 and HCT116 bCat-KO 90.8.
CN1CCN(c2ccc(NC(=O)c3ccc(-c4ccc(Br)cc4)o3)cc2)CC1 was read as Insulin prom inh 26.3, Lmaj promast 99.2*, p97 ATPase inh -0.2 and ROMK primary 8.09e-05.
`CCOC(=O)c1cnn(CCOC(=O)c2ccc(F)cc2)c1NC(=O)c1ccc(F)cc1` gave Insulin prom inh 43.8, Lmaj promast -1.7, PTEN del growth 88.8, p97 ATPase inh 1.8, HCT116 bCat-KO 82.2 and ROMK primary 0.058.
